As a reminder, the IC50 is the concentration needed to halve the response being measured.

The structures appear in SMILES notation. Hit rate of the full screen: of about 2,200 compounds, about 1,200 (55%) were called active. Cut-off not given; nearly all actives show IC50 up to about 92 µM. So high a share suggests a set chosen from earlier hits. The list shows a part of the results.

The experiment can be described thus: counter assay for TAg ATPase ADP read-out – biochemical, ADP-Hunter, fluorescence, counter-screen (AID 2501).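 Further: purified T antigen ATPase.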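 On inhibition: higher means more inhibition.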 The note with it: series mostly up to 100 µM.
Consider `O=c1[nH]c2cc3c(cc2cc1CN(Cc1cccnc1)Cc1nnnn1Cc1ccco1)OCCO3`, for which the IC50 result is “inactive”.

In the case of `O=c1[nH][nH]c(=S)n1C1CCCCC1`, the IC50 entry is “inactive”.

`Cc1ccsc1C=Nc1ccc(O)cc1`: the IC50 is 5.76 µM (active).

On to `Cc1ccccc1OCC(=O)NCC(=O)OCC(=O)c1ccc([N+](=O)[O-])cc1`, for which the IC50 entry was “inactive”.

For the molecule `Cc1ccc(S(=O)(=O)n2nc(OC(=O)c3ccccc3C)cc2N)cc1`, the IC50 entry was “inactive”.

With `Cc1cc(C)c2nc(-c3ccco3)cc(C(=O)O)c2c1`, the IC50 entry was “inactive”.

Turning to `O=C(Nc1ccc(O)cc1)C1CCCO1` (configuration not stated), the IC50 is 5.34 µM (active).

In the case of `C=CCn1c(=S)[nH]c2scc(-c3ccco3)c2c1=O`, the IC50 is 26.9 µM (active).

`O=C1C=C(Nc2ccc(O)cc2)CC(c2ccco2)C1` (configuration not stated): the IC50 was 3.1 µM (active).

Turning to `Cc1ccn2cc(-c3ccc(O)c(O)c3)nc2c1`, the IC50 was 7.1 µM (active).

Consider `COc1ccc(-n2c(=O)c3c4c(sc3n3c(=S)[nH]nc23)COC(C(C)C)C4)cc1` (configuration not stated), for which the IC50 was 16.3 µM (active).

On to `CC(C)(C)n1nnnc1C(c1ccncc1)N1CCN(c2ccc(O)cc2)CC1` (configuration not stated), for which the IC50 was 6.75 µM (active).

For the molecule `C=CS(=O)c1sc(Cl)c(N2CCOCC2)c1[N+](=O)[O-]` (configuration not stated), the IC50 entry is “inactive”.

Turning to `Cc1ccsc1C(=O)NCc1ccccc1Cl`, the IC50 is 81.4 µM (active).

`CCn1c(=O)n(CC)c2cc(N)ccc21`: the IC50 was 4.09 µM (active).

As for `Cc1ccc(C)n1-c1cccc(C(=O)O)c1`, the IC50 entry is “inactive”.

Take `COc1ccc(-c2csc(NNC3=NCCCCC3)n2)cc1`: the IC50 is 40 µM (active).

As to `CCn1c2ccccc2c2cc(NC(=O)CSc3nnc(C4CC4)n3Cc3ccco3)ccc21`, the IC50 entry is “inactive”.

`CCSC1(SCC)N=C(N)C2(C#N)C(c3ccc(OC)c(OC)c3OC)C12C#N` (configuration not stated): the IC50 was 96.4 µM (active).

As to `NNC(=O)c1sc2nc(N3CCOCC3)c3c(c2c1N)CCCC3`, the IC50 is 36.6 µM (active).

Consider `COc1cc(-c2cc(=O)c3ccccc3o2)ccc1O`, for which the IC50 is 3.14 µM (active).

For the molecule `CCCCn1c(-c2cccc3ccccc23)nc2cc3[nH]c(=O)c(C(C)C)nc3cc21`, the IC50 entry was “inactive”.

As for `O=C(CSc1nc2ccccc2n1CCc1ccccc1)c1ccc(O)c(O)c1`, the IC50 was 43.4 µM (active).

On to `COc1cc(O)c(C(C)=O)c(CC(=O)O)c1`, for which the IC50 entry was “inactive”.

As to `O=C(O)c1ccccc1NS(=O)(=O)c1cccc(-n2sc3ccccc3c2=O)c1`, the IC50 is 9.24 µM (active).

For `O=C(OCC1O[C@@H](OC(=O)c2cc(O)c(O)c(O)c2)[C@@H](OC(=O)c2cc(O)c(O)c(O)c2)[C@@H](OC(=O)c2cc(O)c(O)c(O)c2)[C@@H]1OC(=O)c1cc(O)c(O)c(O)c1)c1cc(O)c(O)c(O)c1` (some centres not stated), the IC50 entry is “inactive”.

Turning to `Cc1ccc(NC(=O)CN2C(=O)N/C(=C\c3cccn3-c3cccc(C(=O)O)c3)C2=O)cc1`, the IC50 result is “inactive”.

As for `COc1cc2c(cc1NC(=S)Nc1ccccc1C)oc1ccccc12`, the IC50 is 23.6 µM (active).

In the case of `Nc1ccc(-c2nc3cc(N)ccc3n2CCO)cc1`, the IC50 was 9.16 µM (active).

Take `CC(=O)N1N=C(c2ccc(C)cc2)CC1c1ccco1` (configuration not stated): the IC50 result is “inactive”.

For `Cc1nc(-c2ccc(O)c(O)c2)cs1`, the IC50 was 6.64 µM (active).

In the case of `COc1ccc(S(=O)(=O)c2c(N)n(Cc3ccco3)c3nc4ccccc4nc23)cc1`, the IC50 result is “inactive”.

Take `CC1=NN(c2nc(-c3ccccc3)cs2)C(=O)C1`: the IC50 is 56 µM (active).

Take `Cc1ccc(NC(=O)C(CC(C)C)NC(N)=O)cc1Cl` (configuration not stated): the IC50 entry was “inactive”.

For `COc1cc(/C=N/NC(=O)CNc2n[nH]c(=O)[nH]c2=O)ccc1O`, the IC50 is 2.93 µM (active).

`CS(=O)(=O)c1ccc(N)c(SSc2cc(S(C)(=O)=O)ccc2N)c1`: the IC50 entry is “inactive”.

For the molecule `Cc1ccc(-n2ncc3c(N4CCN(c5ccc(F)cc5)CC4)ncnc32)c(C)c1`, the IC50 result is “inactive”.

With `C=CCOc1ccc(C2NC(=S)NC(c3ccccc3)=C2C(C)=O)cc1OC` (configuration not stated), the IC50 result is “inactive”.

Take `O=C1NN(c2ccccc2)C(=O)/C1=C/c1ccc(-c2cccc(C(=O)O)c2)o1`: the IC50 is 14.1 µM (active).

On to `Cc1cccn2c(CN(C)CCC3CCCCO3)c(C(=O)N3CCCCC3)nc12` (configuration not stated), for which the IC50 entry was “inactive”.

Turning to `CCCCn1c(N)c(N(CCOC)C(=O)c2cccc(S(=O)(=O)N(C)c3ccccc3)c2)c(=O)[nH]c1=O`, the IC50 entry was “inactive”.

With `Cn1c(SCC(=O)N/N=C/c2ccc(O)c(O)c2)nc2ccccc21`, the IC50 was 6.12 µM (active).

`COc1ccc(-c2cc(=Nc3c(C)n(C)n(-c4ccccc4)c3=O)c3ccccc3o2)cc1`: the IC50 result is “inactive”.

Take `COc1cccc(C(=O)N(Cc2cc3cc(C)ccc3[nH]c2=O)C(C)C)c1`: the IC50 result was “inactive”.

As to `COC/C=C/C1=CC2=CC(=O)C(C)(OC(=O)c3ccco3)C(=O)C2=CO1` (configuration not stated), the IC50 was 2.83 µM (active).

Take `O=C(CC1SC(=O)N(c2ccccc2)C1=O)Nc1cccc2ccccc12` (configuration not stated): the IC50 result is “inactive”.

For `O=c1[nH]c2ccccc2n2c(-c3ccccc3)nnc12`, the IC50 entry is “inactive”.

Take `CCC(C)NC(=O)CC(c1ccccc1)c1cc(C)ccc1O` (configuration not stated): the IC50 result was “inactive”.

Take `CC(=O)Nc1ccc(OCCOc2ccc(/C=C3\C(=N)N4N=C(C)SC4=NC3=O)cc2)cc1`: the IC50 result is “inactive”.

For `Nc1ccc2nc(-c3cccs3)[nH]c2c1`, the concentration for half-maximal inhibition (IC50) was 3.65 µM (active).

As to `CSc1nnc(-c2ccc(O)cc2)n1C`, the IC50 was 27.5 µM (active).

As to `O=C(O)/C=C/c1ccc(O)c(O)c1`, the IC50 is 6.76 µM (active).

As for `COc1ccccc1CNC(=O)COC(=O)c1c(C)nn(-c2ccccc2)c1Cl`, the IC50 result is “inactive”.

On to `COc1ccc(NC(=O)N2CCCc3cc(C)ccc32)c(OC)c1`, for which the IC50 entry was “inactive”.

As for `COc1ccc2c(c1)-c1nc(/N=C/c3ccc(O)c(OC)c3)sc1CC2`, the IC50 is 3.97 µM (active).

In the case of `CC(C)N=C(NC#N)SCc1ccc(Br)cc1`, the IC50 entry is “inactive”.

Consider `Cc1ccc2c(c1)C(c1ccccc1)N(C(=O)c1ccc(S(=O)(=O)N3CCOCC3)cc1)CC(=O)N2` (configuration not stated), for which the IC50 result was “inactive”.

On to `COc1cc(/C=C2/C(C)=C(C#N)c3nc(N)c(C#N)c(C)c32)ccc1OCC(=O)O`, for which the IC50 result was “inactive”.

In the case of `Oc1c(C(c2ccco2)N2CCN(C(c3ccccc3)c3ccccc3)CC2)sc2ncnn12` (configuration not stated), the IC50 entry is “inactive”.

Consider `COc1cc(/C=C2\C(=O)ON=C2c2ccc(Cl)cc2)ccc1O`, for which the IC50 is 18.5 µM (active).

For the molecule `O=C(N/N=C/c1ccc(-c2ccc(S(=O)(=O)Nc3ncccn3)cc2)o1)c1cc2ccccc2cc1O`, the IC50 result is “inactive”.

In the case of `C#CCOCCOCCOCCNc1nc(N2CCN(C(=O)CCCCCCCCCCNC(=O)[C@H]([C@@H](C)CC)n3cc(CCCCCN)nn3)CC2)nc(N2CCN(C(=O)CCCCCCCCCCNC(=O)[C@@H]([C@H](C)CC)n3cc(CCCCCN)nn3)CC2)n1`, the IC50 entry is “inactive”.

For the molecule `O=C(COc1cccc2cccnc12)N/N=C/c1ccc(O)cc1`, the IC50 was 73.5 µM (active).

In the case of `CC(C)S(=O)(=O)C1=NSC2=NC(=O)/C(=C\c3ccc(-c4ccccc4)o3)C(=N)N21`, the IC50 entry was “inactive”.

In the case of `CCOc1cc(/C=C2/NC(=O)N(CC(=O)OC)C2=O)ccc1O`, the IC50 was 5.19 µM (active).

Regarding `COC(=O)CCC(=O)OC1(C)C(=O)C2=COC(c3ccc(OC)cc3)=CC2=C(Br)C1=O` (configuration not stated), the IC50 entry was “inactive”.

For the molecule `Oc1cccc(/C=N/NC(=S)Nc2cccnc2)c1O`, the IC50 is 8.21 µM (active).

On to `CCCOc1ccccc1/C=C1\SC(N2CCCCC2)=NC1=O`, for which the IC50 result was “inactive”.

Consider `CCOc1cc(/C=N/n2cnnc2)ccc1O`, for which the IC50 is 6.86 µM (active).

As to `O=C(CCc1ccc(O)c(O)c1)NNC(=S)Nc1ccc(Br)cc1Cl`, the IC50 is 19.5 µM (active).

Consider `COc1cc(/C(C)=N/NC(=O)CSc2nnc(C)s2)ccc1O`, for which the IC50 is 8.44 µM (active).

For `Cc1ccccc1NS(=O)(=O)c1cc(C(=O)NCCC2=CCCCC2)ccc1C`, the IC50 entry was “inactive”.

On to `COCc1ccc(C(=O)N2CCCC(CCC(=O)NCc3ccccc3F)C2)o1` (configuration not stated), for which the IC50 entry was “inactive”.

In the case of `Nc1ccc(Nc2nc3ccccc3[nH]2)cc1`, the IC50 is 6.24 µM (active).

Consider `CCOC(=O)c1ccc(CSc2nnc(-c3ccncc3)n2N)cc1`, for which the IC50 result was “inactive”.

Regarding `CCOc1cc(/C=N/Nc2ncnc(Cl)c2N)ccc1O`, the IC50 is 3.29 µM (active).

For `COC1=C(Nc2ccc(O)cc2)C(=O)c2ccccc2C1=O`, the IC50 was 5.25 µM (active).

Consider `CCn1c(Cc2ccccc2)nnc1SCC(=O)Nc1ccc(N2CCOCC2)c(Cl)c1`, for which the IC50 entry is “inactive”.

For `Cc1ccc(Nc2nc(-c3ccc(O)c(O)c3)cs2)nc1`, the IC50 is 8.68 µM (active).

In the case of `Cc1ccc(C)c(-n2c3nc(=O)[nH]c(=O)c-3cc3cc([N+](=O)[O-])ccc32)c1`, the IC50 entry was “inactive”.

Take `Cc1ccc(CNc2ccc(N3CCOCC3)cc2)cc1`: the IC50 was 3.89 µM (active).

With `CCCn1c(=O)c2ccccc2n2c(=S)[nH]nc12`, the IC50 is 3.07 µM (active).

As to `COC(=O)c1[nH]c2ccc(Br)cc2c1NC(=O)Oc1ccccc1`, the IC50 entry is “inactive”.

With `N#C/C(=C\c1ccc(O)c(O)c1)C(=O)c1ccc(O)c(O)c1`, the IC50 was 3.24 µM (active).

As to `O=[N+]([O-])c1ccc(Sc2nc3ccccc3o2)c([N+](=O)[O-])c1`, the IC50 entry was “inactive”.

Turning to `Oc1ccc2ccccc2c1N=Nc1ccccc1F`, the IC50 is 7.8 µM (active).

On to `COc1ccccc1NC(=O)Oc1ccc(NC(=O)c2ccco2)cc1`, for which the IC50 is 3.94 µM (active).

Turning to `CCN(CC)c1ccc(NC(=O)c2cccnc2)cc1`, the IC50 is 8.35 µM (active).

As to `O=C(Nc1cccc2c1CCCC2)c1ccccc1Cl`, the IC50 entry is “inactive”.

For `Cc1ccc(C)c(-c2nc3ccc(N)cc3[nH]2)c1`, the IC50 is 4.86 µM (active).

Take `O=C(/C=C/c1ccc(O)c(O)c1)c1ccccc1O`: the IC50 was 6.57 µM (active).

As to `O=C(Nc1ccc(O)cc1)C1CC=CCC1` (configuration not stated), the 50% inhibitory concentration (IC50) was 6.87 µM (active).

In the case of `CC1C/C(=C/c2ccco2)C(=O)/C(=C/c2ccco2)C1` (configuration not stated), the IC50 result is “inactive”.

As for `N/C(=N\N=C\c1ccc(O)c(O)c1)c1nonc1N`, the IC50 is 14 µM (active).

In the case of `Cn1cccc1/C=N/N1CCN(Cc2ccccc2)CC1`, the IC50 is 21 µM (active).

Turning to `COc1cc(OC)c(C2CC(=O)N3CN(c4ccccc4C)CSC3=C2C#N)cc1OC` (configuration not stated), the IC50 result is “inactive”.

For the molecule `COc1ccc(N2C(=NC(C)=O)SC3CS(=O)(=O)CC32)cc1OC` (configuration not stated), the IC50 result was “inactive”.

As for `Cc1nn(-c2ccccc2)c2[nH]c(=O)c(CNc3ccc(N4CCOCC4)cc3)cc12`, the IC50 is 3.77 µM (active).

For `CCc1cc(C(=O)N/N=C/c2ccc(O)cc2)c2ccccc2n1`, the IC50 was 2.69 µM (active).

On to `C#CCOCCOCCOCCNc1nc(N2CCN(C(=O)CCCCCCCCCCNC(=O)[C@H]([C@@H](C)CC)n3cc(CCCCN=C(N)N)nn3)CC2)nc(N2CCN(C(=O)CCCCCCCCCCNC(=O)[C@H](CCCN=C(N)N)n3cc(C[C@@H](C)CC)nn3)CC2)n1`, for which the IC50 entry was “inactive”.

Turning to `Cc1[nH]nc(Nc2ccc(O)cc2)c1[N+](=O)[O-]`, the IC50 is 3.93 µM (active).

`Nc1nc[nH]c(=O)c1N=Cc1ccccc1`: the IC50 was 12.2 µM (active).

Consider `COc1cccc(CNc2ccc3[nH]c(=O)[nH]c3c2)c1OCc1ccccc1`, for which the IC50 was 3.98 µM (active).

With `Nn1c(SCC(=O)NC(=O)Nc2ccc3c(c2)OCCO3)nnc1C1CC1`, the IC50 result was “inactive”.

As for `Nc1ccc(O)c2ccccc12`, the IC50 result was “inactive”.

`O=C(Nc1ccccc1F)c1coc(=O)c(Br)c1`: the IC50 result was “inactive”.

For `N#CCSc1nc(-c2ccccc2)nc2ccccc12`, the IC50 result is “inactive”.

The record behind these values is PubChem BioAssay AID2501 (Southern Research Specialized Biocontainment Screening …, 2010).
